Hit rate of the full screen: of about 5,500 compounds, about 2,000 (36%) were called active. Inconclusive results (about 18%) are left out. Rule as the data show it: active = normalized growth mostly below about 0.91 (no sharp cut-off); inconclusive = no clear call, values can overlap the other calls; inactive = mostly above about 0.92. The list shows a part of the results.
Experiment: chemical genetic growth profiling, strain panel (AID 1159580);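 also: tested at 20 µM; growth read once vehicle control cultures reached saturation at 30 °C; 1 = growth at the plate median or of vehicle wells; lower values mean less growth of the strain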
Details: S. cerevisiae deletion strains, growth OD
[1] = locus YHR030C, strain SLT2, hits give low values
[2] = locus YHR079C, strain IRE1, hits give low values
[3] = locus YJL095W, strain BCK1, hits give low values
[4] = locus YJR066W, strain TOR1, hits give low values
[5] = locus YLR113W, strain HOG1, hits give low values
[6] = locus YNL183C, strain NPR1, hits give low values
[7] = locus YOR231W, strain MKK1, hits give low values
[8] = locus YPL256C, strain CLN2, hits give low values

Measured: normalized growth

Cc1cccc(C#Cc2ccccc2)n1
inactive: locus YAL040C, strain CLN3, hits give low values 0.997 | locus YCL061C, strain MRC1 (second series), hits give low values 0.968 | locus YDR363W, strain ESC2, hits give low values 1.05 | locus YER002W, strain NOP16, hits give low values 0.986 | locus YGR078C, strain PAC10, hits give low values 0.978 | locus YMR263W, strain SAP30, hits give low values 0.993 | locus YMR307W, strain GAS1, hits give low values 0.919 | locus YNL128W, strain TEP1, hits give low values 0.992 | locus YNL175C, strain NOP13, hits give low values 0.977 | locus YNL197C, strain WHI3, hits give low values 1 | locus YNL224C, strain SQS1, hits give low values 1 | locus YNL322C, strain KRE1, hits give low values 0.976 | locus YOR083W, strain WHI5 (second series), hits give low values 0.918

CC(C)(CO)C(O)C(=O)NCCCO (stereo unspecified)
inactive: locus YAL021C, strain ccr4, hits give low values 1 | locus YAL026C, strain drs2, hits give low values 1.02 | locus YAL030W, strain snc1, hits give low values 1.02 | locus YBL061C, strain skt5, hits give low values 1.02 | locus YBR009C, strain hhf1, hits give low values 1.03 | locus YBR023C, strain chs3, hits give low values 1.03 | locus YBR171W, strain sec66, hits give low values 1.03 | locus YBR231C, strain swc5, hits give low values 1.02 | locus YBR279W, strain paf1, hits give low values 1.01 | locus YCL011C, strain gbp2, hits give low values 1.02 | locus YCL016C, strain dcc1, hits give low values 1.02 | locus YCL061C, strain MRC1, hits give low values 1.01 | locus YCL069W, strain vba3, hits give low values 1.01 | locus YCR088W, strain abp1, hits give low values 1.01 | locus YDL005C, strain med2, hits give low values 1.01 | locus YDL040C, strain nat1, hits give low values 1.01 | locus YDR001C, strain nth1, hits give low values 1.02 | locus YDR069C, strain doa4, hits give low values 1.02 | locus YDR137W, strain rgp1, hits give low values 1.03 | locus YDR159W, strain sac3, hits give low values 1.03 | locus YDR195W, strain ref2 1.01 | locus YDR297W, strain sur2, hits give low values 1.01 | locus YDR334W, strain swr1, hits give low values 1.01 | locus YDR335W, strain msn5, hits give low values 1.01 | locus YDR392W, strain spt3, hits give low values 1.02 | locus YEL003W, strain gim4, hits give low values 1.02 | locus YEL037C, strain rad23, hits give low values 1.01 | locus YEL061C, strain CIN8 (second series), hits give low values 1.02 | locus YER015W, strain faa2, hits give low values 1.01 | locus YER016W, strain bim1, hits give low values 1.02 | locus YER111C, strain swi4, hits give low values 1.01 | locus YER155C, strain BEM2 (second series), hits give low values 1.04 | locus YFR010W, strain ubp6, hits give low values 1.01 | locus YGL167C, strain pmr1, hits give low values 1.03 | locus YGL173C, strain kem1, hits give low values 1.02 | locus YGL227W, strain vid30, hits give low values 1.02 | locus YGL240W, strain doc1, hits give low values 1.02 | locus YGL253W, strain hxk2, hits give low values 1.02 | locus YHR013C, strain ard1, hits give low values 1.03 | locus YHR027C, strain rpn1, hits give low values 1.02 | [1] 1.02 | [2] 1.01 | locus YHR142W, strain chs7, hits give low values 1.01 | locus YJL092W, strain hpr5, hits give low values 1.01 | locus YJL095W, strain BCK1 (second series), hits give low values 1.01 | [3] 0.995 | locus YJL115W, strain asf1, hits give low values 1.02 | locus YJL129C, strain trk1, hits give low values 1.02 | locus YJL154C, strain vps35, hits give low values 1.01 | locus YJL164C, strain tpk1, hits give low values 1.02 | locus YJL166W, strain qcr8, hits give low values 1.02 | locus YJL187C, strain SWE1, hits give low values 1.01 | [4] 0.964 | locus YKL160W, strain elf1, hits give low values 1.01 | locus YKR026C, strain gcn3, hits give low values 0.994 | locus YKR091W, strain srl3, hits give low values 1.01 | locus YLL001W, strain dnm1, hits give low values 1.02 | locus YLL026W, hits give low values 1.02 | locus YLL041C, strain sdh2, hits give low values 1.02 | locus YLR027C, strain aat2, hits give low values 1.02 | [5] 0.985 | locus YLR221C, strain rsa3, hits give low values 1.01 | locus YLR258W, strain gsy2, hits give low values 1.02 | locus YLR262C, strain YPT6 (second series), hits give low values 1.02 | locus YLR320W, strain mms22, hits give low values 1.02 | locus YLR342W, strain FKS1, hits give low values 1.01 | locus YLR357W, strain rsc2, hits give low values 1.04 | locus YLR370C, strain arc18, hits give low values 1.02 | locus YLR384C, strain iki3, hits give low values 1.02 | locus YML120C, strain ndi1, hits give low values 1.01 | locus YMR058W, strain fet3, hits give low values 1.01 | locus YMR125W, strain sto1, hits give low values 1.03 | locus YMR129W, hits give low values 1.01 | locus YMR205C, strain PFK2, hits give low values 1.03 | locus YMR231W, strain pep5, hits give low values 1.01 | locus YNL071W, strain lat1, hits give low values 1.02 | [6] 0.954 | locus YNL209W, strain ssb2, hits give low values 1.01 | locus YNL248C, strain rpa49, hits give low values 0.992 | locus YNL322C, strain KRE1 (second series), hits give low values 1.01 | locus YNR049C, strain mso1, hits give low values 1.01 | locus YOR001W, strain rrp6, hits give low values 1 | locus YOR070C, strain gyp1, hits give low values 1.01 | locus YOR080W, strain dia2, hits give low values 1.02 | locus YOR083W, strain WHI5, hits give low values 1 | locus YOR106W, strain vam3, hits give low values 1 | [7] 1.01 | locus YOR265W, strain rbl2, hits give low values 1.01 | locus YOR270C, strain vph1, hits give low values 1.03 | locus YOR290C, strain snf2, hits give low values 1.03 | locus YPL051W, strain arl3, hits give low values 1.03 | locus YPL078C, strain atp4, hits give low values 1.01 | locus YPL106C, strain sse1, hits give low values 1 | locus YPL240C, strain hsp82, hits give low values 1.01 | [8] 0.994

C=C1CC[C@H](O)C/C1=C/C=C1\CCCC2(C)C1CCC2C(C)CCCC(C)C (stereo partly specified)
active: [5] 0.843
inactive: [1] 0.874 | [2] 0.925 | [3] 0.893 | [4] 0.943 | [6] 0.915 | [7] 0.896 | [8] 0.846

Source: PubChem BioAssay AID1159580 (chemical genetic matrix, 2015)
